Screening results from PubChem BioAssay.
Six1-Eya2 blk – qHTS Assay for Inhibitors of the Six1/Eya2 Interaction; actives 0.56% (n = 360,000); AlphaScreen GST-Six1/His-Eya2 binding, biochemical; stronger effect = lower value; activity change, % (concentration not given with the values)
Target sequence (O00167 whole entry, looked up): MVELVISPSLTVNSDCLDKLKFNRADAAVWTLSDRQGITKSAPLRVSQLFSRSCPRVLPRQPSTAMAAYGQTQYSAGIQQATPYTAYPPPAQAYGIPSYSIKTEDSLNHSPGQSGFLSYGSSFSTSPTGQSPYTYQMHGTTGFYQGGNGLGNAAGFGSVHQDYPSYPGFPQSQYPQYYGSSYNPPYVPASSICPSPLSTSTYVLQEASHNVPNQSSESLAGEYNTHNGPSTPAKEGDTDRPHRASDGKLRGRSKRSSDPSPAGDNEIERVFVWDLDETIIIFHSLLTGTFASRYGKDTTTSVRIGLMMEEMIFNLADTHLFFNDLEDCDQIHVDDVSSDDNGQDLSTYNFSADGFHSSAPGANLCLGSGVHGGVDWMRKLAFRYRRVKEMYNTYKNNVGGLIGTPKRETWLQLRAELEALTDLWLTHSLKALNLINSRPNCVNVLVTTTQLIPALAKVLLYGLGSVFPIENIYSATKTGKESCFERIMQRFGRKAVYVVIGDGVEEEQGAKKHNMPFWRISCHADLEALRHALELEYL
Target sequence (Q15475 whole entry, looked up): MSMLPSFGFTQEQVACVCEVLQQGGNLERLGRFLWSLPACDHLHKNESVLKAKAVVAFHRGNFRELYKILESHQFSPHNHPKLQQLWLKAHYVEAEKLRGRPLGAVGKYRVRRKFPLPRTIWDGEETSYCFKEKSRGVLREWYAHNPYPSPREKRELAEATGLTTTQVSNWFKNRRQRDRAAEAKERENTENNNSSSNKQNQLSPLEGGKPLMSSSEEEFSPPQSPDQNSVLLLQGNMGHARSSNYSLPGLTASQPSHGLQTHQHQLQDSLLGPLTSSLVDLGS
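AlphaScreen with GST-Six1 and His-Eya2 (5X mix: 250 nM and 500 nM), glutathione donor and nickel acceptor beads; buffer 50 mM Tris pH 8.0, 300 mM NaCl, 1 mM TCEP; 1 h at 37 C in the dark.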
CtBP-E1A inh – qHTS Assay for Inhibitors of the CtBP/E1A Interaction; CtBP / adenovirus E1A interaction (AlphaScreen); AlphaScreen GST-E1A/His-CtBP binding, 1536-well; stronger effect = lower value; activity change, % (no concentration beside the values); actives 0.49% (n = 340,000); AID 651724, 2012
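Protein mix (5X: 125 nM each GST-E1A, His-CtBP) was incubated with pinned compound 2 h at 37 deg C in dark, in 50 mM Tris pH 8.0 buffer with 300 mM NaCl. Glutathione donor and nickel acceptor beads followed; AlphaScreen signal read after 1 h.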
CCT modulator – High-Throughput Screening for Modulators of Cytosolic Chaperonin Activity; AID 651819, 2012; activity change, % (concentration not given with the values), hits read low; purified chaperonin ATPase assay, HTRF ADP detection, 30 min; actives 0.3% (n = 360,000); in the data active = activity change below about -30%
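Nucleotide hydrolysis assay: TRiC at 20–40 nM final (set by batch activity) with 10 uM ATP, 30 min at 37 °C, in presence of 76 uM compound. Detection by competitive ADP HTRF, 30 min ambient.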
pAkt inh – HTS Assay for Inhibitors of Akt Phophorylation: Primary Screen; Neuro2A IGF-stimulated pAkt S473 HTRF, 20 min; stronger effect = lower value; activity change, % for hits at 50 µM; actives 0.32% (n = 360,000); AID 651550, 2012; in the data active = activity change below about -80%; inconclusive = mostly about -51% to -80%
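Neuro2A cells (4,500/well, DMEM with 0.5% FBS) were treated with compound at a single 50 µM final concentration, stimulated with 6 nM IGF for 20 min at 37 °C, and lysed. Phospho-Akt Ser473 was read by HTRF as 665/615 ratio ×10^4.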
Numbers without * were called inactive; i = inactive; ? = inconclusive; / = no result shown. An excerpt weighted towards active compounds, which were near 1.2% of everything screened. Rule as the data show it, unless noted: active = activity change below about -65%; inconclusive = mostly about -30% to -63%; inactive = weaker than that. % is scaled to controls: 0 for no effect and ±100 for the full control effect.

SMILES | Six1-Eya2 blk | CtBP-E1A inh | CCT modulator | pAkt inh
Cc1cccc(NC(=O)CCC(=O)N/N=C/c2ccc(O)cc2O)c1 | ? | -84* | -1 | i
CCOc1ccc(NC(=S)N(CCOC)C(C)c2ccco2)cc1 (stereo not given) | -6 | / | 0 | i
Cc1c2cc(O)c(=O)cc-2oc2cc(O)c(O)cc12 | -89* | -94* | -2 | i
CN(C)CCCOC(=O)c1ccccc1 | 1 | 7 | 4 | i
Cc1ccn(-c2ccc(NC(=O)c3cccs3)cc2)n1 | -7 | -4 | 1 | i
COC(=O)c1cc(NC(=O)CSc2nc(C)cc(=O)[nH]2)cc(C(=O)OC)c1 | -6 | -9 | -2 | -106%*
O=C1c2ccccc2-c2onc3ccc(NCCCn4ccnc4)c1c23 | -78* | 14 | 1 | i
O=[N+]([O-])c1cc2c(cc1/C=N/n1c(-c3ccccn3)n[nH]c1=S)OCO2 | -83* | 8 | 0 | i
CC(=O)O[C@]1(C(C)=O)CC[C@H]2[C@@H]3C=CC4=CC(=O)C=C[C@]4(C)[C@H]3CC[C@@]21C | 6 | -21 | -5 | i
Cc1nn(Cc2ccccc2Cl)c2sc(C(=O)Nc3nccs3)cc12 | 2 | 7 | -57* | i
CCn1cnc2cc(NC(=O)c3ccc(C)cc3)ccc21 | -5 | 10 | -1 | i
CN(C(=O)COC(=O)c1ccc2c(c1)NC(=O)CS2)C1CCS(=O)(=O)C1 (stereo not given) | 3 | 1 | -2 | -108%*
O=C(O)CC(C(=O)Nc1ccc(Cl)cc1)N1CCCCCC1 (stereo not given) | -1 | 2 | -1 | i
COc1cccc(C(=O)N2CCOCC2)c1OC | 14 | 0 | -3 | i
Cc1cccc(C)c1NC(=O)c1cc2c(=O)c3ccccc3oc2nc1C(F)(F)F | 0 | 2 | 0 | i
CC(=O)Nc1nc2ccc(C(=O)NCCOC(=O)C3CCCCC3)cc2s1 | -8 | -23 | -1 | i
Cc1cc(C(=O)N2CCN(S(C)(=O)=O)CC2)sc1-c1ccccc1 | 3 | 1 | -1 | -82%*
c1cc[n+](CCC[n+]2ccccc2)cc1 | 3 | 0 | -4 | i
O=C(c1ccc(Br)o1)N1CCN(C/C=C/c2ccccc2)CC1 | -12 | -3 | 0 | -109%*
COc1ccc2cc(C3(C)NC(=O)N(CC(=O)NCCC4=CCCCC4)C3=O)ccc2c1 (stereo not given) | 0 | -7 | -1 | i
Cc1ccc(C(=O)OCC(=O)Nc2cc(F)ccc2F)cc1NC(=O)c1ccco1 | -3 | 7 | -5 | i
O=S1(=O)Nc2c(ccc3cccnc23)-c2ccccc21 | -91* | -89* | -2 | i
COc1ccccc1Nc1ccc(NC(=O)c2cccc([N+](=O)[O-])c2C)cc1 | ? | / | -5 | i
CN(C=[N+](C)C)c1cccc2c1C(=O)c1ccccc1C2=O | -66* | -68* | -3 | i
COC(=O)c1oc2ccc(Br)cc2c1NC(=O)CN1CCN(C)CC1 | 4 | -1 | -5 | -115%*
SMILES | Six1-Eya2 blk | CtBP-E1A inh | CCT modulator | pAkt inh
COc1ccc(S(=O)(=O)N(C)C)cc1NC(=O)CCNC(=O)c1ccco1 | -5 | 1 | 3 | i
CC(O)CNCCCOc1ccc(Cl)cc1C(C)(C)C (stereo not given) | -1 | -3 | 0 | i
Cc1ccc(-c2nnc(-c3cccc(NC(=O)c4cccs4)c3)o2)cc1 | -20 | -15 | -44* | i
N#Cc1nc(Cc2cccc3ccccc23)oc1NCc1ccc(F)cc1 | -20 | -1 | -1 | -108%*
O=S(=O)(NCc1ccccc1)NCc1ccccc1F | 5 | 11 | -52* | i
CCNC(=O)C(=O)N/N=C/c1cc([N+](=O)[O-])ccc1O | -92* | -94* | 1 | i
O=C(CN1CCN(c2ccccc2O)CC1)NCCCc1ccccc1 | 5 | -5 | 0 | i
CC(=O)c1ccc2c(c1)C1C=CCC1C(c1ccncc1)N2 (stereo not given) | -22 | -23 | -2 | i
NC(=O)NC(=O)CC1S/C(=N/N=C2/NC(=O)CS2)NC1=O (stereo not given) | -78* | ? | 0 | i
O=C(CSc1cccc2cccnc12)N/N=C/c1ccc(F)cc1 | -67* | ? | 1 | i
CCCN(c1ccccc1C(=O)O)S(=O)(=O)c1ccc2c(c1)n(C)c(=O)n2C | -1 | / | -1 | i
CCc1cc(=O)oc2c(C)c(O)c(CN3CCCCC3)cc12 | 5 | 3 | 1 | -93%*
